Source: PubChem BioAssay AID1159580 (chemical genetic matrix, 2015)
In all, about 5,500 compounds went through this assay and about 2,000 (36%) were called active. Another 18% or so got no clear call; they are omitted. No stated cut-off is given here; in the data, active means normalized growth mostly below about 0.91 (no sharp cut-off); inconclusive means no clear call, values can overlap the other calls; inactive means mostly above about 0.92. The list shows a part of the results.

Assay: chemical genetic growth profiling, strain panel (AID 1159580);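 further: tested at 20 µM; growth read once vehicle control cultures reached saturation at 30 °C; 1 = growth at the plate median or of vehicle wells; lower values mean less growth of the strain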
Conditions: S. cerevisiae deletion strains, growth OD
[1] = locus YHR030C, strain SLT2, hits give low values
[2] = locus YHR079C, strain IRE1, hits give low values
[3] = locus YJL095W, strain BCK1, hits give low values
[4] = locus YJR066W, strain TOR1, hits give low values
[5] = locus YLR113W, strain HOG1, hits give low values
[6] = locus YNL183C, strain NPR1, hits give low values
[7] = locus YOR231W, strain MKK1, hits give low values
[8] = locus YPL256C, strain CLN2, hits give low values

Measured: normalized growth

CC(O)C(C)OC(=O)[C@@H]1C[C@@H]2c3cccc4c3c(cn4C(C)C)C[C@H]2N(C)C1 (some centres undefined)
inactive: locus YAL040C, strain CLN3, hits give low values 0.977 | locus YCL061C, strain MRC1 (second series), hits give low values 0.98 | locus YDR363W, strain ESC2, hits give low values 0.996 | locus YER002W, strain NOP16, hits give low values 1 | locus YNL175C, strain NOP13, hits give low values 1 | locus YNL197C, strain WHI3, hits give low values 0.991 | locus YNL224C, strain SQS1, hits give low values 1.01 | locus YNL322C, strain KRE1, hits give low values 0.973 | locus YOR083W, strain WHI5 (second series), hits give low values 0.99 | locus YPL055C, strain LGE1, hits give low values 1

C[C@@H]1CC2C3CCC4=CC(=O)C=C[C@]4(C)[C@@]3(F)[C@@H](O)C[C@]2(C)[C@@]1(O)C(=O)CO (some centres undefined)
inactive: locus YAL021C, strain ccr4, hits give low values 0.96 | locus YAL026C, strain drs2, hits give low values 0.988 | locus YAL030W, strain snc1, hits give low values 0.969 | locus YBL061C, strain skt5, hits give low values 0.976 | locus YBR009C, strain hhf1, hits give low values 0.989 | locus YBR023C, strain chs3, hits give low values 0.999 | locus YBR171W, strain sec66, hits give low values 0.947 | locus YBR231C, strain swc5, hits give low values 0.978 | locus YBR279W, strain paf1, hits give low values 1 | locus YCL011C, strain gbp2, hits give low values 0.988 | locus YCL016C, strain dcc1, hits give low values 1.03 | locus YCL069W, strain vba3, hits give low values 0.975 | locus YCR088W, strain abp1, hits give low values 0.978 | locus YDL005C, strain med2, hits give low values 0.966 | locus YDL040C, strain nat1, hits give low values 0.964 | locus YDR001C, strain nth1, hits give low values 0.966 | locus YDR069C, strain doa4, hits give low values 0.96 | locus YDR137W, strain rgp1, hits give low values 1.02 | locus YDR159W, strain sac3, hits give low values 0.968 | locus YDR195W, strain ref2 0.948 | locus YDR297W, strain sur2, hits give low values 0.988 | locus YDR334W, strain swr1, hits give low values 0.957 | locus YDR335W, strain msn5, hits give low values 0.976 | locus YDR392W, strain spt3, hits give low values 1.06 | locus YEL003W, strain gim4, hits give low values 0.973 | locus YEL037C, strain rad23, hits give low values 0.974 | locus YEL061C, strain CIN8 (second series), hits give low values 0.976 | locus YER015W, strain faa2, hits give low values 0.995 | locus YER016W, strain bim1, hits give low values 1.03 | locus YER111C, strain swi4, hits give low values 0.971 | locus YER155C, strain BEM2 (second series), hits give low values 0.958 | locus YFR010W, strain ubp6, hits give low values 0.958 | locus YGL167C, strain pmr1, hits give low values 0.957 | locus YGL173C, strain kem1, hits give low values 0.964 | locus YGL227W, strain vid30, hits give low values 0.987 | locus YGL240W, strain doc1, hits give low values 0.966 | locus YGL253W, strain hxk2, hits give low values 1 | locus YHR013C, strain ard1, hits give low values 0.995 | locus YHR027C, strain rpn1, hits give low values 0.993 | [1] 1.02 | [2] 1.01 | locus YHR142W, strain chs7, hits give low values 0.948 | locus YJL092W, strain hpr5, hits give low values 0.964 | locus YJL095W, strain BCK1 (second series), hits give low values 0.967 | [3] 1.02 | locus YJL115W, strain asf1, hits give low values 0.976 | locus YJL129C, strain trk1, hits give low values 0.976 | locus YJL154C, strain vps35, hits give low values 0.951 | locus YJL164C, strain tpk1, hits give low values 1.01 | locus YJL166W, strain qcr8, hits give low values 0.916 | [4] 0.997 | locus YKL160W, strain elf1, hits give low values 0.989 | locus YKR026C, strain gcn3, hits give low values 0.98 | locus YKR091W, strain srl3, hits give low values 0.961 | locus YLL001W, strain dnm1, hits give low values 0.911 | locus YLL026W, hits give low values 0.985 | locus YLL041C, strain sdh2, hits give low values 0.972 | locus YLR027C, strain aat2, hits give low values 0.976 | [5] 1.03 | locus YLR221C, strain rsa3, hits give low values 1.02 | locus YLR258W, strain gsy2, hits give low values 0.987 | locus YLR262C, strain YPT6 (second series), hits give low values 0.943 | locus YLR320W, strain mms22, hits give low values 1 | locus YLR342W, strain FKS1, hits give low values 0.951 | locus YLR357W, strain rsc2, hits give low values 0.966 | locus YLR370C, strain arc18, hits give low values 0.996 | locus YLR384C, strain iki3, hits give low values 0.982 | locus YML120C, strain ndi1, hits give low values 0.969 | locus YMR058W, strain fet3, hits give low values 0.981 | locus YMR125W, strain sto1, hits give low values 0.951 | locus YMR129W, hits give low values 0.993 | locus YMR205C, strain PFK2, hits give low values 0.969 | locus YMR231W, strain pep5, hits give low values 0.96 | locus YNL071W, strain lat1, hits give low values 0.971 | [6] 0.965 | locus YNL209W, strain ssb2, hits give low values 0.997 | locus YNL248C, strain rpa49, hits give low values 1.01 | locus YNL322C, strain KRE1 (second series), hits give low values 0.962 | locus YNR049C, strain mso1, hits give low values 0.984 | locus YOR001W, strain rrp6, hits give low values 0.976 | locus YOR070C, strain gyp1, hits give low values 0.997 | locus YOR080W, strain dia2, hits give low values 0.948 | locus YOR083W, strain WHI5, hits give low values 0.968 | locus YOR106W, strain vam3, hits give low values 0.933 | [7] 1.01 | locus YOR265W, strain rbl2, hits give low values 0.986 | locus YOR270C, strain vph1, hits give low values 0.955 | locus YOR290C, strain snf2, hits give low values 1.02 | locus YPL051W, strain arl3, hits give low values 1.01 | locus YPL078C, strain atp4, hits give low values 0.928 | locus YPL106C, strain sse1, hits give low values 0.981 | locus YPL240C, strain hsp82, hits give low values 0.98 | [8] 1.01

COc1ccc(Nc2nc(NC(=O)Nc3ccc(Cl)cc3)n[nH]2)cc1
inactive: locus YAR019C, strain CDC15, hits give low values 0.996 | locus YBL105C, strain PKC1, hits give low values 0.994 | locus YBR135W, strain CKS1, hits give low values 1 | locus YBR136W, strain MEC1, hits give low values 0.992 | locus YBR160W, strain CDC28, hits give low values 1 | locus YDL017W, strain CDC7, hits give low values 1 | locus YDL028C, strain MPS1, hits give low values 0.986 | locus YDL101C, strain DUN1, hits give low values 1 | locus YDL108W, strain KIN28, hits give low values 0.982 | locus YDL132W, strain cdc53, hits give low values 0.99 | locus YDL214C, strain PRR2, hits give low values 0.867 | locus YDR052C, strain DBF4, hits give low values 1 | locus YDR054C, strain cdc34, hits give low values 1 | locus YDR226W, strain ADK1, hits give low values 0.994 | locus YDR477W, strain SNF1, hits give low values 0.809 | locus YER123W, strain YCK3, hits give low values 0.715 | locus YER133W, strain GLC7, hits give low values 0.757 | locus YFL009W, strain cdc4, hits give low values 0.994 | locus YFL029C, strain CAK1, hits give low values 0.998 | locus YFR003C, strain YPI1, hits give low values 0.996 | locus YFR019W, strain FAB1, hits give low values 0.866 | locus YFR028C, strain CDC14, hits give low values 0.988 | locus YGR040W, strain KSS1, hits give low values 0.789 | locus YGR052W, strain FMP48, hits give low values 0.788 | locus YGR092W, strain DBF2, hits give low values 0.793 | [1] 0.887 | [2] 0.893 | locus YHR082C, strain KSP1, hits give low values 0.868 | locus YHR205W, strain SCH9, hits give low values 0.842 | locus YIL147C, strain SLN1, hits give low values 0.979 | [3] 0.861 | locus YJL128C, strain PBS2, hits give low values 0.957 | locus YJL157C, strain FAR1, hits give low values 0.88 | locus YJR016C, strain ILV3, hits give low values 0.991 | locus YJR066W, strain TOR1 (second series), hits give low values 0.758 | [4] 0.929 | locus YKL048C, strain ELM1, hits give low values 0.854 | locus YKL067W, strain YNK1, hits give low values 0.876 | locus YKL101W, strain HSL1, hits give low values 0.83 | locus YKL193C, strain SDS22, hits give low values 0.991 | locus YKL203C, strain TOR2, hits give low values 0.892 | locus YLR133W, strain CKI1, hits give low values 0.795 | locus YLR403W, strain SFP1, hits give low values 0.742 | locus YML070W, strain DAK1, hits give low values 0.846 | locus YMR001C, strain CDC5, hits give low values 1 | locus YMR205C, strain PFK2 (second series), hits give low values 0.782 | locus YMR277W, strain FCP1, hits give low values 0.991 | locus YNL006W, strain LST8, hits give low values 1.02 | locus YNL020C, strain ARK1, hits give low values 0.811 | locus YNL161W, strain CBK1, hits give low values 0.998 | [6] 0.763 | locus YNL207W, strain RIO2, hits give low values 0.992 | locus YNL222W, strain SSU72, hits give low values 0.993 | locus YNL307C, strain MCK1 (second series), hits give low values 0.832 | locus YOL078W, strain AVO1, hits give low values 0.991 | locus YOL136C, strain PFK27, hits give low values 0.848 | locus YOR061W, strain CKA2, hits give low values 0.741 | locus YOR119C, strain RIO1, hits give low values 0.853 | [7] 0.94 | locus YOR329C, strain SCD5, hits give low values 1 | locus YPL031C, strain PHO85, hits give low values 0.749 | locus YPL153C, strain RAD53, hits give low values 0.756 | locus YPL204W, strain HRR25, hits give low values 0.795 | locus YPL209C, strain IPL1, hits give low values 0.996 | locus YPR025C, strain CCL1, hits give low values 0.99 | locus YPR106W, strain ISR1, hits give low values 0.991 | locus YPR111W, strain DBF20, hits give low values 0.981 | strain NNK1, hits give low values 0.99 | strain TSCII, hits give low values 1
active: [5] 0.813 | [8] 0.797
